Compound activity: PubChem BioAssay, several laboratories
The list is not random: actives were taken first. Their share in the collection is about 3.2%.
rCAG binder: r(CAG) repeat RNA binding; TO-PRO-1 dye displacement fluorescence; inhibition, % at 3 µM; actives 1.3% (n = 370,000); AID 651821;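 active means inhibition above the plate cutoff, the mean of all test compounds on that plate plus 3 SD, cut at about 35% in these data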;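 further: 0% = DMSO alone and 100% = 100 µM mitoxantrone as full dye displacement; higher means more dye released from RNA so lower well fluorescence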
Pemphigus Ab inh: inhibitors of pemphigus antibody binding to human desmoglein-3 | P32926 | DSG3-coupled beads, scFv-anti-DSG3-GFP binding, flow cytometry; hits give low values | binding (percent of control), % at 10 µM | actives 0.48% (n = 310,000) | AID 588358;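 active means binding more than 3 SD below its plate's average and above zero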;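 further: hits lower antibody fragment binding to DSG3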
bovine MsrA act: bovine methionine sulfoxide reductase A activation | purified bovine MsrA, absorbance read-out | activation, % at 10.6 µM | actives 0.3% (n = 360,000) | AID 602163; in the data active means activation above about 7.5%;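 further: 0% = vehicle and 100% = reference activator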
DAGLB inh: blocks human DAGLB lipase activity; AID 504411; HEK293T DAGLB membrane lysate, EnzChek fluorogenic substrate; actives 0.059% (n = 340,000); inhibition, % at 5.17 µM; Q8NCG7; in the data active means inhibition above about 34%;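 further: 0% = enzyme with vehicle and 100% = wells lacking enzyme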
Target sequence (Q8NCG7 whole entry, looked up): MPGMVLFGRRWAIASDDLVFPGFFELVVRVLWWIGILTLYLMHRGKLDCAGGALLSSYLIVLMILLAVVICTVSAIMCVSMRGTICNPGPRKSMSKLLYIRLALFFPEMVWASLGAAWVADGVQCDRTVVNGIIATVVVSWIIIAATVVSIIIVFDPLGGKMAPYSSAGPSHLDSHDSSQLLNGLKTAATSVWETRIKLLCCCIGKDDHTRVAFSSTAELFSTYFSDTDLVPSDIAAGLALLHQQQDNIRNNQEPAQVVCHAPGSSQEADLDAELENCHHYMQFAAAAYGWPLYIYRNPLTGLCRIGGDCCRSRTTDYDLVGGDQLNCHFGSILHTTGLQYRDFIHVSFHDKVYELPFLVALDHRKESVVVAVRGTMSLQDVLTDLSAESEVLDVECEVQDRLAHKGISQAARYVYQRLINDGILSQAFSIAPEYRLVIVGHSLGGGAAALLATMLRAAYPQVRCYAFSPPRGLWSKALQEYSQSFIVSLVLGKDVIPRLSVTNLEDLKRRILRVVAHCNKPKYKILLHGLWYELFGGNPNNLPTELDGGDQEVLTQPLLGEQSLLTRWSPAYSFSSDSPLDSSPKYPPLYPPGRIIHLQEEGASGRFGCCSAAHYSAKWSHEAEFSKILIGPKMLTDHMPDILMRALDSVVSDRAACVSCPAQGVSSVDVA
MsrA inhibitor: inhibits bovine methionine sulfoxide reductase A | actives 0.75% (n = 360,000) | purified bovine MsrA, absorbance read-out | inhibition, % at 15.5 µM | AID 651718; in the data active means inhibition above about 4.5%;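 further: 0% = vehicle wells with enzyme and 100% = reference inhibitor wells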
NadD inh: inhibitors of Staphylococcus aureus NadD. inhibition, % at 20 µM. purified NadD enzyme, colorimetric absorbance read-out. actives 0.78% (n = 360,000); in the data active means inhibition above about 26%
The depositor's hits bear a star; / = no result shown.

SMILES | rCAG binder | Pemphigus Ab inh | bovine MsrA act | DAGLB inh | MsrA inhibitor | NadD inh
CCn1c(=O)n(CC(=O)N2CCN(C(C)=O)CC2)c(=O)c2ccccc21 | -0.2 | / | / | / | / | /
COc1ccc(C(=O)/C=C/Nc2ccc(S(N)(=O)=O)cc2)cc1OC | 5.5 | 71.0* | -3.9 | -0.4 | 2.9 | -1.8
Cc1ccc(-c2nc3c(Cl)cc(C(F)(F)F)cn3c2Cc2ccccc2C(F)(F)F)cc1 | 35.3* | / | -1.8 | / | -0.8 | 10.0
COc1ccc(NC(=O)CN2C(=O)/C(=C3\SC(=S)N(C4CCS(=O)(=O)C4)C3=O)c3ccccc32)cc1 (stereo not drawn) | 8.7 | 108.1 | -5.5 | / | 1.4 | 32.0*
COC(=O)C[C@H]1CC[C@@H]2[C@H](COc3ccc(NC(=O)c4cnccn4)cc3C(=O)N2C)O1 | 1.0 | / | / | / | / | /
CC1CCN(S(=O)(=O)c2ccc(Cl)cc2Br)CC1 | -2.4 | / | -4.0 | -6.8 | 8.8* | -1.1
COc1ccc(C(=O)NCCSCc2ccccc2)cc1OC | -5.6 | 102.8 | -1.1 | -1.1 | 0.0 | 1.4
CCCCCCSc1ccc([C@H]2N[C@@](CC(C)C)(C(=O)OC)[C@H]3C(=O)N(C)C(=O)[C@@H]23)cc1OC | 2.1 | 94.6 | -3.5 | -15.1 | -0.1 | 1.8
CC(C)(C)NC(=O)C(c1cccc2ccccc12)n1c(=O)c(-c2ccco2)nc2ccccc21 (stereo not drawn) | 43.7* | / | / | / | -0.3 | /
CCCCCCSc1ccc([C@H]2N[C@@](C)(C(=O)OC)[C@H]3C(=O)N(C)C(=O)[C@@H]23)cc1 | -8.2 | 99.2 | 8.4* | -8.7 | 0.0 | -7.0
O=C(O)CN1C(=O)/C(=C2\C(=O)N(Cc3ccccc3Cl)c3ccccc32)SC1=S | 13.2 | 96.9 | -1.7 | 0.5 | 0.6 | 26.4*
Cc1ccccc1NC(=O)Nc1nc2ccc(S(C)(=O)=O)cc2s1 | 7.8 | 73.8* | -3.1 | 2.8 | -0.7 | 5.0
O=C(N/N=C/c1ccc(-c2cccc([N+](=O)[O-])c2)o1)c1cccs1 | 14.7 | 93.3 | -4.5 | -1.1 | 1.1 | 13.2
Cc1ccc(-c2csc(/C(C#N)=C(\O)CCl)n2)cc1 | 35.4* | 99.4 | -1.2 | 19.1 | 0.6 | 10.8
CC(=O)Oc1ccc(-c2csc(Nc3ccc(S(N)(=O)=O)cc3)n2)cc1 | 12.6 | 98.2 | -4.2 | 1.0 | 2.0 | -1.9
Cc1cc(C)cc(N(CC(=O)NC2CC3CCC2C3)S(C)(=O)=O)c1 (stereo not drawn) | -1.7 | 98.2 | -1.4 | 3.0 | -0.1 | 5.7
Nc1[nH]c(C(=O)c2ccc(Br)cc2)c(-c2ccc(F)cc2)c1C(=O)NCCc1c[nH]c2ccccc12 | 6.4 | / | / | / | 1.6 | /
Cc1nnc2n(c1=O)C(CS(=O)(=O)c1ccccc1)CS2 (stereo not drawn) | 0.4 | 92.5 | -1.3 | 3.2 | 0.4 | -1.9
COc1nc(OC)nc(N2CCC(C(=O)N(C)Cc3ccco3)CC2)n1 | -1.3 | / | / | / | / | /
CCOC(=O)c1ccc(N/C=C/C(=O)c2ccc(OC)c(OC)c2)cc1 | 2.0 | 93.4 | -2.5 | -3.2 | 0.0 | -8.4
CCOc1ccc(-n2nc3ccc(NC(=O)c4ccc5c(c4)OCCO5)cc3n2)cc1 | 3.0 | 5.0* | -7.5 | 2.1 | -0.4 | 19.4
COc1ccc(S(=O)(=O)N2CCOCC2)cc1NC(=O)c1ccc(S(=O)(=O)N2CCCCC2)cc1 | 13.0 | 99.1 | -4.5 | -2.4 | 0.7 | -1.1
Nc1c(C(=O)N/N=C/c2ccc(Cl)cc2)cnn1-c1ccccc1 | -1.4 | / | -4.8 | -0.3 | 0.0 | 0.5
O=C(O)C(=Cc1ccccc1Cl)c1ccccc1 | / | / | -9.4 | / | / | 0.6
COc1ccc(Nc2nc(C)cc(C)c2C#N)cc1OC | -1.3 | 12.4* | -1.9 | 1.9 | 0.2 | 10.8
SMILES | rCAG binder | Pemphigus Ab inh | bovine MsrA act | DAGLB inh | MsrA inhibitor | NadD inh
CCCCNC(=S)Nc1ccccc1Cc1ccccc1 | 11.6 | 95.7* | -2.2 | -1.4 | -0.8 | -1.3
COc1cc(C(=O)N/C(=C\c2cn(C)c3ccccc23)C(=O)NCCCO)cc(OC)c1OC | 0.0 | 101.7 | -10.5 | 2.4 | 4.7* | -0.4
COc1ccc2cc(C#N)c(SCC(=O)N3CC(=O)Nc4ccccc43)nc2c1 | / | 69.2* | -2.6 | 1.4 | / | 10.3
c1coc(-c2nc3ccccc3nc2-c2ccco2)c1 | 52.3* | 103.1 | 2.0 | 4.8 | -0.5 | 2.5
C/C(=C\c1ccc2c(c1)OCO2)C1Nc2cccc3cccc(c23)N1 | 8.7 | 82.7 | -3.6 | 9.8 | 2.3 | 32.6*
N=C1/C(=C/c2ccc(OCc3ccccc3F)cc2)C(=O)N=C2SC(CC(=O)N3CCOCC3)=NN12 | 22.6 | 104.7 | -5.1 | -2.4 | 0.6 | 33.2*
CS(=O)(=O)c1ccc2nc(NC(=O)c3cccs3)sc2c1 | 0.8 | / | -6.4 | 2.4 | 6.8* | 3.2
O=c1c2nnn(-c3ccccc3)c2ncn1C/C=C/c1ccccc1 | 0.5 | 70.1* | -10.8 | -2.5 | -1.1 | -3.7
COc1ccc(C2(C(=O)c3ccccc3)C(=O)c3ccccc3C2=O)cc1 | / | 108.5 | 1.0 | -0.7 | / | -1.3
O=C(CN(c1ccc(Cl)cc1)S(=O)(=O)c1ccc(Cl)c([N+](=O)[O-])c1)NCCc1ccc(F)cc1 | 0.8 | 44.7* | -1.7 | -1.9 | 0.9 | 4.3
O=C(N/N=C/c1ccc(Cl)cc1)c1ccc2c(c1)OCO2 | -0.9 | 104.3 | -9.3 | -3.9 | 1.0 | -2.7
C=CCN1[C@H](Cc2ccccc2)COc2cccc(N3CCCC3)c2S1(=O)=O | 6.2 | / | / | / | / | /
COc1cc(/C=C2\NC(=O)NC2=O)cc(Br)c1OC | -0.7 | 102.5 | -1.0 | 0.1 | 4.4 | -3.2
COc1ccc(CSc2nnc(SCC(=O)Nc3ccccc3-c3ccccc3)s2)cc1 | 9.0 | / | / | / | / | /
O=C(COC(=O)c1ccc(S(=O)(=O)N2CCc3ccccc3C2)cc1)NC1CCS(=O)(=O)C1 (stereo not drawn) | -0.5 | 67.5* | -3.8 | 0.5 | 1.1 | -0.5
Cc1cc(N2C(=O)C(=O)/C(=C(/O)c3ccccc3)C2c2cccs2)no1 (stereo not drawn) | 1.5 | 114.4 | -4.5 | -0.8 | 1.3 | -4.4
COc1ccc(-c2noc(C3CCCN(C(=O)Nc4ccc(C)c(F)c4)C3)n2)cc1 (stereo not drawn) | 5.2 | / | / | / | / | /
O=c1sc(N2CCN(c3ccccc3F)CC2)nc2ccsc12 | 2.0 | 94.8 | -1.0 | -8.5 | -0.2 | -4.6
COc1ccc(N2CC(O)=C(c3nc(-c4ccccc4)cs3)C2=N)cc1 | 0.0 | 43.0* | 0.8 | 2.1 | -0.6 | 5.2
COC(=O)[C@]12CCCCC=C1N(Cc1ccc(OC)cc1)C(=O)[C@@H]2CC(=O)N1CCCCC1 | 0.7 | / | / | / | / | /
COc1ccc(NC(=O)c2ccccc2NC(=O)c2ccccc2)cc1 | 3.2 | 80.2 | -2.4 | -2.1 | -0.1 | -7.2
